Screening results deposited in PubChem BioAssay by several laboratories.
An excerpt weighted towards active compounds, which were near 3.5% of everything screened.
GDH-TPI inh = GDH-TPI coupled enzyme inhibition counter-screen; GDH-TPI coupled enzyme counterscreen, NADH absorbance; inhibition, % at 4.8 µM; 360,000 tested, 1.2% active; AID 588335; in the data active = inhibition above about 30%;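 note: 0% = DMSO wells and 100% = wells lacking the enzyme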
Mtb UGM inh = inhibitors of M. tuberculosis UDP-galactopyranose mutase. inhibition, % at 10 µM. P9WIQ1. 320,000 tested, 0.06% active. purified UGM, fluorescence polarization probe displacement; in the data active = inhibition above about 10%, passing the limit was not always enough
Mtb FBA inh = inhibits M. tuberculosis FBA enzyme | 360,000 tested, 2.3% active | AID 588726 | inhibition, % at 1 µM | purified M. tuberculosis FBA, fluorescence read-out; in the data active = inhibition above about 27%;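 note: 0% = vehicle and 100% = reference inhibitor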
Rv3671c inh = Rv3671c (M. tuberculosis) protease inhibition; 320,000 tested, 0.048% active; P9WHR9; inhibition, % at 5.96 µM; AID 2606; in the data active = inhibition above about 38%;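 note: extracellular domain of Rv3671c used as enzyme; 0% = enzyme with DMSO and 100% = no enzyme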
Target sequence (P9WHR9 whole entry, looked up, the tested form may be a part): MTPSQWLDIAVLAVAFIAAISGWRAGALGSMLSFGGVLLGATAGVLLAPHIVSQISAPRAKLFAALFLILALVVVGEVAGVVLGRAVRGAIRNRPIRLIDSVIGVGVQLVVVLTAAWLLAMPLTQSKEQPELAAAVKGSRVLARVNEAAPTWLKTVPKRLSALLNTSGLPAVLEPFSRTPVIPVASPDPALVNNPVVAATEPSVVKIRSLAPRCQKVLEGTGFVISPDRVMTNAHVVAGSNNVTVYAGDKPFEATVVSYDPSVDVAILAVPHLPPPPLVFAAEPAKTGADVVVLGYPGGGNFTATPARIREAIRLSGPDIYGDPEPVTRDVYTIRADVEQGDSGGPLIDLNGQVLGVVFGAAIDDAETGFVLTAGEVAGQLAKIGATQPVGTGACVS
The depositor's hits bear a star; · = not tested or not shown; + = active, no number.

SMILES	GDH-TPI inh	Mtb UGM inh	Mtb FBA inh	Rv3671c inh
CCOc1cc(/C=C(/C#N)c2ccc(F)cc2)ccc1OCc1ccc(C(=O)O)o1	34*	3	3	0
CN1C(=O)N(CC(=O)Nc2ccc3c(c2)OCO3)C(=O)C12CCCCC2	2	·	-5	·
CCCCC(NC(=O)COc1cc2c(c3oc(=O)cc(C)c13)CCC(C)(C)O2)C(=O)O (centres undefined)	26	6	+	4
O=C(NCc1cccnc1)/C(=C/c1ccc(-c2ccc(Cl)cc2)o1)S(=O)(=O)c1ccccc1	40*	2	5	-15
CCC(C)Nc1cc(C)c(C#N)c2nc3ccccc3n12 (centres undefined)	15	0	+	3
Cc1cc(C)c2c(n1)nn1c(NCCCN(C)C)cc(C)nc21	5	0	+	-6
O=c1nc(N/N=C/C=C/c2ccccc2)cn[nH]1	78*	2	1	9
COC(=O)c1c(NC(=O)COC(=O)Cn2cnc3ccccc32)sc2c1CCCC2	-1	0	0	-12
COc1ccc(-n2cc(CN3CCCC3)c(-c3cccc(F)c3)n2)cc1	1	-1	22	6
Cc1noc(NS(=O)(=O)c2ccc(NC(=O)c3nn(-c4ccc(F)cc4)ccc3=O)cc2)c1C	32*	2	-1	-3
COc1ccc(Cl)cc1NS(=O)(=O)c1cccc(C(=O)NCCCN2CCOCC2)c1	10	·	3	·
COc1cc(-c2nnc(-c3ccco3)o2)ccc1OCc1ccccc1	8	-1	121*	-3
CC(C)[C@H](CO)Nc1nc(Nc2ccc(Cl)c(C(=O)O)c2)c2ncn(C(C)C)c2n1	8	-4	3	-1
NC(=O)C(C(=O)/C=C/c1ccc(Cl)cc1)=C1SCCS1	44*	-1	3	-11
O=C(Nc1ccc(NS(=O)(=O)c2ccccc2)c(Cl)c1)c1ccccc1	11	·	0	·
C=CCn1c(SCC(=O)NC2CCCc3ccccc32)nnc1-c1ccncc1 (centres undefined)	-7	3	-1	1
COc1cc(OC)nc(Nc2nc(C(N)Cc3ccc(Cl)cc3)cs2)n1 (centres undefined)	-5	·	-2	·
CCOC(=O)CNC(=O)N(CCOC)CC1CCCN(C2Cc3ccccc3C2)C1 (centres undefined)	-8	0	+	-1
COc1ccc(-c2cc(C(=O)N3CCCCCC3)c3ccccc3n2)cc1	15	·	150*	·
CC(C)n1c(NCc2cc(Cl)ccc2O)nc2ccccc21	6	-2	-1	5
COc1ccc(C2C(C(C)=O)=C(O)C(=O)N2CCc2ccccc2)c(OC)c1 (centres undefined)	37*	0	-3	-11
CCOC(=O)[C@H]1[C@H]2COc3ccc(Br)cc3[C@H]2N2C(=O)CN(Cc3ccc(Cl)cc3)C(=O)[C@@]12C	6	·	3	·
O=C(N/C(=C/c1ccc(Br)cc1)C(=O)N1CCCCC1)c1ccccc1F	-6	2	-2	-2
CCOP(=O)(OCC)c1nc(-c2ccc(C)cc2)oc1N1CCOCC1	15	0	169*	6
Oc1ccc(Cl)cc1CNCc1cccc2ccccc12	0	1	0	7
SMILES	GDH-TPI inh	Mtb UGM inh	Mtb FBA inh	Rv3671c inh
O=C(CNc1ccc2c(c1)OCO2)N/N=C\c1cn(Cc2ccccc2)c2ccccc12	31*	1	1	1
CN(CCc1ccccc1)C(=O)c1cccc(NC(=O)Cc2cccc(NC(=O)C3CCN(C(=O)c4ccccc4)CC3)c2)c1	4	·	2	·
Cc1c(-c2ccccc2)c(=O)oc2cc(O)ccc12	11	-1	+	1
COc1ccccc1NC(=O)C1C2C=CC(C2)C1C(=O)NCc1cccnc1 (centres undefined)	-15	4	1	4
CN(Cc1ccccc1F)C(=O)CN1CCN(S(=O)(=O)c2ccc3c(c2)OCCCO3)CC1	9	4	-4	-2
COC(=O)C1=C(C)N(C)C(C)=C(C(=O)OC)C1c1ccsc1	4	1	0	-4
CCCCn1c(=O)[nH]c(=O)c2c(C(=O)OCC)cc(-c3ccc(OC(F)F)cc3)nc21	-2	-2	17	-2
CN(C)c1ccc(P(=O)(OC2CCCCC2)C(O)c2cccnc2)cc1 (centres undefined)	-4	4	0	4
COc1cc(OC)cc(-c2c(-c3ccc(C(C)=O)cc3)c3cc(-c4cccc5[nH]ccc45)ccc3n2C)c1	36*	4	13	-8
CCOCCCNC(=O)c1cc2c(s1)-c1ccccc1SC2	4	0	-4	-19
N#CCc1c(C#N)c(N)nc(Nc2ccccc2)c1C#N	31*	4	-2	3
O=C(O)c1ccc(/C=N/Nc2ccc(C(F)(F)F)cn2)cc1	38*	·	0	·
Cn1c(O)c(C=Nc2ccccc2)c(=O)n(C)c1=O	46*	0	-3	-10
N#Cc1cc2c(=O)n3ccccc3nc2n(-c2ccccc2Cl)c1=O	-3	0	+	0
CCN(CC)c1ccc2nc3ccccc3[n+](CC)c2c1	14	4	-3	-2
COc1cc(OC)cc(-c2c(C#Cc3ccsc3)c3cc(-c4cnc(OC)nc4)ccc3n2C)c1	3	4	0	-1
CC(=O)c1ccc(N2CCN(C(=O)CCCc3nc4ccccc4s3)CC2)cc1	32*	-1	1	3
CCOc1ccc(NC(=O)NCC2CCN(c3ccc(OC)cc3)C2)cc1 (centres undefined)	33*	1	5	-7
Cc1oc2c(C)c3oc(=O)c(CCC(=O)N4C[C@H]5C[C@@H](C4)c4cccc(=O)n4C5)c(C)c3cc2c1C	6	3	4	1
CC(=O)C1=C(O)C(=O)N(c2ccc(O)cc2)C1c1cccc([N+](=O)[O-])c1 (centres undefined)	32*	0	2	4
CC(=O)Nc1c(S(=O)(=O)c2ccccc2)c2nc3ccccc3nc2n1Cc1ccccc1	11	0	148*	-1
COc1cc(/C=N/NC(=O)c2ccncc2)cc(OC)c1OC	9	0	1	3
CCOc1ccc(NC(=O)C2CCCN2S(=O)(=O)c2ccc(OCC)cc2)cc1 (centres undefined)	1	-1	-1	-4
Cc1ccc(/C=N/NC(=O)c2nnn(-c3nonc3N)c2-c2ccc3c(c2)OCO3)s1	47*	2	0	4
COc1ccc(OC)c(N)c1	9	1	-1	18
SMILES	GDH-TPI inh	Mtb UGM inh	Mtb FBA inh	Rv3671c inh
O=C(N=Nc1c(O)[nH]c2ccccc12)c1ccccc1NS(=O)(=O)c1cccs1	34*	2	-4	-1
O=C1CN(C(=O)CNCc2ccccc2)c2ccccc2N1	14	2	3	-5
O=C(CC1SC(=O)NC1=O)Oc1ccc(/C=N/NC(=O)c2ccccc2O)cc1 (centres undefined)	42*	2	3	2
CC(=O)Oc1ccc2cc(-c3cccnc3)c(=O)oc2c1	16	·	+	·
CCc1cc(=O)oc2c(C)c(O)c(CN3CCCCC3)cc12	32*	2	+	-4
CNc1cncc(-c2ccoc2)n1	6	·	177*	·
O=C(NNC1=Nc2ccccc2SC1)c1ccc(F)cc1	4	-1	3	9
COc1cc(/C=N/NC(=O)Cn2cnc3c2c(=O)n(C)c(=O)n3C)cc(OC)c1OC	-1	-3	5	2
Cc1cc(C)c(C(O)c2ncc(-c3ccccc3Cl)[nH]2)c(C)c1 (centres undefined)	11	·	1	·
CCOc1ccc(CCNC(=O)Cn2nc(C)c3c(C)n(-c4ccccc4)nc3c2=O)cc1OCC	-6	1	1	-3
CCCOc1ccccc1C1C(C(=O)OC)=CN(C(C)C)C=C1C(=O)OC	13	-1	165*	1
C=CCn1c(N)c(C(=O)OC(C)(C)C)c2nc3ccccc3nc21	22	·	+	·
